# In the library only some 1.3% were active in any assay of this set; here they are far more common.
# KCNH2 WT inh: blocks the wildtype human KCNH2 potassium channel | Q12809 | U2OS, BacMam KCNH2, thallium flux FluxOr; hits give low values | activity change, % at 1.84 µM | hit rate 0.37% among 340,000 | AID 720551;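 active means maximum activity change below -70%; inconclusive means maximum activity change between -70% and -50%; inactive means maximum activity change above -50%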; further: on the % scale 0 is the no-effect control and ±100 the full control effect
#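 U2OS cells were transduced with wild-type KCNH2 virus (2.03 x 10^8 / mL) for 4 h at room temperature, then cultured overnight at 37 C. Thallium flux was read with FluxOr dye. Rate constants were normalized to DMSO controls.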
# Rango complex inh: inhibitors of Rango-importin beta complex formation. Q14974. Rango CFP/YFP FRET sensor + importin beta, 45 min. Potency, µM (series often up to 92.2 µM), for inactives: top-dose inhibition of complex formation. hit rate 0.031% among 340,000. AID 540263;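 further: potency means the concentration at half of the fitted maximal effect; 0% = DMSO wells and 100% = buffer wells lacking importin beta; nearly all actives have a fitted effect of over 15% in size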
#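 FRET biosensor Rango (snurportin 1 IBB between N-terminal EYFP and C-terminal Cerulean), 50 nM in PBS/1 mM DTT/0.02% Tween-20/0.1% BSA, preincubated 5 min RT with compound; 0.125 microM importin beta added, 45 min RT, CFP/YFP FRET ratio read.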
# KCNH2 3.1 block: KCNH2 3.1 (human) potassium channel inhibition; U2OS KCNH2 3.1, thallium flux FluxOr; hits give low values; activity change, % (tested at about 1.8 µM); hit rate 0.95% among 340,000; AID 720553;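 active means maximum activity change below -70%; inconclusive means maximum activity change from -70% to -50%; inactive means maximum activity change above -50%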;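 further: thallium influx rate constant from kinetic fluorescence after stimulation buffer; on the % scale 0 is the no-effect control and ±100 the full control effect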
#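 Virally transduced U2OS (3.1 isoform, 4 h infection in dark at RT) → overnight 37 C → FluxOr + Red40 in HBSS/HEPES, 45 min → stimulation buffer, 2 min kinetic read → rate constant vs DMSO controls.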
# Rango dissoc inh: inhibitors of RanGTP-induced Rango-importin beta complex dissociation | O95149+P62826 | Biochemical FRET Rango-importin beta, RanGTP-induced dissociation | Potency, µM (titrated, usually from 46.1 µM), without a hit: top-dose activity change, negative = inhibition | hit rate 0.071% among 340,000; further: potency means the concentration at half of the fitted maximal effect; % of control where 0% means no effect; nearly all actives have a fitted effect of over 45% in size
#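 Rango FRET biosensor (snurportin-1 IBB flanked by N-terminal EYFP and C-terminal CFP10) at 0.1 uM, with 0.25 uM importin beta in PBS, 1mM DTT, 0.02% Tween-20, 0.1% BSA. 0.6 uM Ran, 2mM GTP and 0.2 uM RCC1 were then added for 45 min at room temperature. Inhibition read as loss of FRET rise.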
# * marks the source's active call; other numbers are inactive results; ? = inconclusive; . = not tested or not shown. Unless noted, the call rests on the fitted dose curve.
SMILES,KCNH2 WT inh,Rango complex inh,KCNH2 3.1 block,Rango dissoc inh
Cc1ccc([N+](=O)[O-])cc1NC(=O)CCCOc1ccccc1,3.4,7.0%,-109.6*,-18.2%
Cc1cc2cc(CN(Cc3cccs3)S(=O)(=O)c3ccc4c(c3)OCCO4)c(=O)[nH]c2cc1C,-0.3,1.0%,9.2,-1.6%
CCn1nc(NC(C)=O)c2cc3ccc(C)cc3nc21,-0.2,?,5.7,9.2µM*
COc1ccc(NC(=O)CSc2nc(N)cc(N)n2)cc1S(=O)(=O)N1CCCCC1,3.5,0.5%,8.9,10.3%
CN(CCc1ccccc1)C(=O)c1ccc(NC(=O)Cc2ccc(NC(=O)C3CCCN(C(=O)C4CC4)C3)cc2)cc1 (centres undefined),29.3,-4.1%,7.3,-23.0%
Cc1c(S(=O)(=O)NCCc2ccccc2)c(=O)n(C)c(=O)n1C,-99.5*,?,-4.6,-3.0%
COc1ccc(C[C@H]2CN3C(=NC[C@@H]3Cc3ccccc3)N2CCNC(=O)CCC2CCCCC2)cc1,-144.5*,1.7%,?,9.1%
CCN1C(=O)[C@H]2[C@@H](c3ccc(C)cc3)N3C(=O)N(c4ccc(C)cc4)C(=O)[C@@]3(C)[C@H]2C1=O,.,4.9%,.,-1.0%
NC(=O)c1ccc(NC(=O)COC(=O)c2ccc(Br)o2)cc1,-1.5,3.6%,-4.1,13.1%
COc1ccc(CC2(CO)CCN(Cc3ccc4c(c3)CCO4)CC2)cc1,-154.2*,1.4%,-181.1*,-26.3%
NC(=O)C(CCc1nc2ccccc2[nH]1)NS(=O)(=O)c1ccccc1 (centres undefined),-11.7,.,-2.0,.
COC(=O)c1ccccc1N(Cc1ccccc1)S(C)(=O)=O,-10.0,-3.2%,-4.9,-7.5%
OCC1(Cc2ccccc2)CCN(Cc2ccc(-c3ccco3)cc2)CC1,-11.2,-0.4%,-85.1*,-8.0%
CN(CC(=O)OCC(=O)NC1CCCC1)S(=O)(=O)c1ccc(Cl)cc1,4.4,-2.3%,2.9,0.2%
Cc1ccc(NC(=O)COC(=O)COc2cccc3c2OC(C)(C)C3)cc1S(=O)(=O)N1CCOCC1,19.8,-2.0%,5.5,3.6%
CSc1ccc(CN2CCCC(CNC(=O)c3ccc(F)cc3)C2)cc1 (centres undefined),0.4,-2.6%,-78.2*,-3.0%
COc1ccc(NC(=O)CN2CCc3ccccc3C2)c(OC)c1,-246.6*,-1.7%,0.3,-2.8%
CCCCN(C)CCCNC(=O)c1cn(CC)c2ccc(S(=O)(=O)N3CCc4ccccc4C3)cc2c1=O,?,17.0%,-91.4*,12.6%
COc1ccccc1OCCCCN1CCN(C(c2ccccc2)c2ccccc2)CC1,-48.9,?,-93.3*,-11.4%
O=C(c1ccccc1)c1ccccc1N1C(=O)C=CC1=O,-4.2,3.7%,0.5,27.6%
COc1ccc(N2CCN(C(=O)c3cc(-c4ccc(F)cc4)[nH]c3C)CC2)cc1,-88.3*,0.0%,-82.9*,-1.8%
O=Cc1cccn1Cc1ccc(Cl)cc1Cl,0.9,-7.8%,?,10.6%
O=C(NCCNC(=O)c1ccccc1Br)c1ccccc1Br,-6.1,5.4%,-114.5*,36.4%
Cc1coc2c1c(C)cc1oc(=O)c(CC(=O)N[C@@H](C)C(=O)O)c(C)c12,2.1,-1.9%,11.5,1.7%
O=C(Nc1cccc(F)c1)N1CCC(n2c(=O)[nH]c3ccccc32)CC1,-228.4*,-1.3%,-193.2*,-2.5%
SMILES,KCNH2 WT inh,Rango complex inh,KCNH2 3.1 block,Rango dissoc inh
CCOc1ccc(/C=C2\SC(=S)N(N3C(=O)C4CC4C3=O)C2=O)cc1 (centres undefined),-5.7,-2.2%,-99.0*,2.8%
COc1ccc(CC2(CO)CCN(C(C)COc3ccccc3)CC2)cc1 (centres undefined),-27.5,0.6%,-94.1*,-11.4%
COc1ccc(/C=C(\NC(=O)c2ccc(Cl)cc2)C(=O)NCC2CCCO2)cc1OC (centres undefined),2.3,2.2%,-8.7,-8.0%
COc1ccc(S(=O)(=O)N2CCN(CC(=O)Nc3cc(Cl)ccc3Cl)CC2)cc1,0.9,0.1%,-85.1*,8.9%
COc1cc(C(=O)NCCc2ccc(S(N)(=O)=O)cc2)cc(OC)c1OC,-19.1,-2.1%,4.6,-0.1%
OCCC1CN(Cc2ccc(F)cc2Cl)CCN1CCc1ccccc1 (centres undefined),15.1,9.0%,-72.1*,8.4%
CN(CCNC(=O)c1c[nH]c2c1ccc1ccccc12)CCNC(=O)c1c[nH]c2c1ccc1ccccc12,8.9,-6.2%,-13.2,-8.2%
COc1ccc(NC(=O)CN2CCN(CC(=O)Nc3ccc(F)cc3)CC2)cc1Cl,1.7,-0.5%,-91.2*,-2.5%
COc1ccc(CC2(CO)CCN(Cc3cccc4nccnc34)CC2)cc1,0.8,?,-30.1,-5.6%
Cc1cc(C)cc(OCCNC(=O)c2ccc(Br)cc2)c1,7.1,-3.9%,-3.1,-3.6%
CN(CC(=O)Nc1ccc(N2CCOCC2)cc1)C(=O)C12CC3CC(CC(C3)C1)C2,0.9,0.3%,-73.0*,4.6%
CCCCCCSc1cc(-c2nc3ccc(C)cn3c2NCc2ccccc2)ccc1OC,-16.2,?,-46.8,?
CSc1cccc(CN2CCCC(CNC(=O)c3ccc(F)cc3)C2)c1 (centres undefined),19.4,-3.0%,-20.7,2.9%
C[C@H](NC(=O)c1nc[nH]c1C(=O)NCCCCCN)C(=O)OCc1ccccc1,3.3,-5.1%,22.1,-12.2%
OCC1(Cc2ccccc2)CCN(CCCC2CCCC2)CC1,-34.6,0.9%,-75.0*,-7.0%
O=C(Nc1cccc(S(=O)(=O)N2CCCCC2)c1)C1CCC1,88.2,-2.0%,-91.7*,-6.3%
COc1ccccc1CCNC(=O)c1cccc(NC(=O)CC2SC(N3CCCCC3)=NC2=O)c1 (centres undefined),-5.3,?,-14.2,-7.6%
COc1ccc(CC2(CO)CCN(S(=O)(=O)N(C)C)CC2)cc1,2.2,0.1%,9.0,9.1%
Cn1c(N2CCN(C(c3ccccc3)c3ccccc3)CC2)nc2ccccc21,-48.3,5.2%,-85.8*,16.0%
O=C(c1cccn2c(=O)c3ccccc3nc12)N1CCN(Cc2ccc3c(c2)OCO3)CC1,24.9,?,-11.6,?
COc1cc(NS(=O)(=O)c2ccc3c(c2)oc(=O)n3C)cc(OC)c1OC,-7.4,-1.4%,0.4,1.4%
COc1ccc(CN2CCN(Cc3ccc4ccccc4c3)CC2)cc1OC,-11.9,3.5%,-87.6*,14.4%
COc1cc2c(cc1OC)CN(C(=O)CNS(=O)(=O)c1ccc(C)c(C)c1)CC2,-5.0,-2.8%,-7.4,-3.7%
COCCn1c(SCC(=O)NCc2ccc3c(c2)OCO3)nnc1C(C)C,8.7,1.5%,-4.0,-1.9%
CC(C)N(C)C1CCN(C(=O)Nc2ccc(Cl)cc2)CC1,17.7,-1.3%,-198.1*,-12.6%
NS(=O)(=O)c1ccc(CNC(=O)c2cc(-c3cccnc3)nc3ccccc23)cc1,0.2,3.4%,-159.1*,-15.8%
Cc1ccnc(NC(=O)c2cccc(S(=O)(=O)N3CCCc4ccccc43)c2)c1,3.1,-0.8%,-6.3,-27.3%
O=C(Nc1ccnn1C1CCN(Cc2ccc(Cl)cc2)CC1)C1CCCC1,54.7,0.0%,-44.2,-8.4%

# High-throughput results as filed in PubChem BioAssay.
